Measured values published in PubChem BioAssay AID1159580 (chemical genetic matrix, 2015).
Several values for one entry are separate records, joined by “and”; a condition that tells them apart may be missing. Equal values may be shown once. About 2,000 (36%) of roughly 5,500 compounds were called active. Inconclusive results (about 18%) are left out. Rule as the data show it: active = normalized growth mostly below about 0.91 (no sharp cut-off); inconclusive = no clear call, values can overlap the other calls; inactive = mostly above about 0.92. This is one part of the list.

Experiment: chemical genetic growth profiling, strain panel (AID 1159580);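 also: tested at 20 µM; growth read once vehicle control cultures reached saturation at 30 °C; 1 = growth at the plate median or of vehicle wells; lower values mean less growth of the strain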
Conditions: S. cerevisiae deletion strains, growth OD

Measured: normalized growth

C=C[C@@]1(C)CC(=O)[C@@]2(O)[C@](C)(O1)[C@@H](OC(C)=O)[C@@H](O)C1C(C)(C)CC[C@H](O)[C@@]12C (stereo partly specified)
inactive: locus YAL013W, strain DEP1, hits give low values 0.984 | locus YAL021C, strain ccr4, hits give low values 0.951 | locus YAL026C, strain drs2, hits give low values 0.978 | locus YAL030W, strain snc1, hits give low values 0.973 | locus YBL061C, strain skt5, hits give low values 0.984 | locus YBR009C, strain hhf1, hits give low values 1 | locus YBR021W, strain FUR4, hits give low values 1.01 | locus YBR023C, strain chs3, hits give low values 0.978 | locus YBR171W, strain sec66, hits give low values 0.992 | locus YBR229C, strain ROT2, hits give low values 0.947 | locus YBR231C, strain swc5, hits give low values 1.01 | locus YBR279W, strain paf1, hits give low values 0.974 | locus YCL011C, strain gbp2, hits give low values 0.954 | locus YCL016C, strain dcc1, hits give low values 0.956 | locus YCL029C, strain bik1, hits give low values 0.977 | locus YCL069W, strain vba3, hits give low values 0.983 | locus YCR088W, strain abp1, hits give low values 0.996 | locus YDL005C, strain med2, hits give low values 0.983 | locus YDL035C, strain GPR1, hits give low values 0.96 | locus YDL040C, strain nat1, hits give low values 0.986 | locus YDL074C, strain BRE1, hits give low values 0.999 | locus YDL101C, strain DUN1, hits give low values 0.988 | locus YDL134C, strain PPH21, hits give low values 0.981 | locus YDL185W, strain tfp1, hits give low values 0.986 | locus YDL192W, strain arf1, hits give low values 0.976 | locus YDR001C, strain nth1, hits give low values 0.976 | locus YDR069C, strain doa4, hits give low values 0.975 | locus YDR101C, strain arx1, hits give low values 0.986 | locus YDR137W, strain rgp1, hits give low values 0.989 | locus YDR150W, strain NUM1, hits give low values 0.972 | locus YDR159W, strain sac3, hits give low values 1.02 | locus YDR162C, strain NBP2, hits give low values 0.969 | locus YDR195W, strain ref2 1.02 | locus YDR297W, strain sur2, hits give low values 0.977 | locus YDR318W, strain mcm21, hits give low values 0.986 | locus YDR334W, strain swr1, hits give low values 0.972 | locus YDR335W, strain msn5, hits give low values 0.988 | locus YDR388W, hits give low values 0.988 | locus YDR392W, strain spt3, hits give low values 0.905 | locus YDR502C, strain sam2, hits give low values 0.965 | locus YEL003W, strain gim4, hits give low values 0.994 | locus YEL037C, strain rad23, hits give low values 0.997 | locus YEL061C, strain CIN8 (second series), hits give low values 0.992 | locus YEL061C, strain CIN8, hits give low values 0.983 | locus YER015W, strain faa2, hits give low values 0.993 | locus YER016W, strain bim1, hits give low values 0.963 | locus YER110C, hits give low values 0.976 | locus YER111C, strain swi4, hits give low values 1.01 | locus YER155C, strain BEM2 (second series), hits give low values 0.999 | locus YER155C, strain BEM2, hits give low values 1.01 | locus YER167W, strain BCK2, hits give low values 0.964 | locus YFR010W, strain ubp6, hits give low values 0.998 | locus YGL078C, strain dbp3, hits give low values 0.985 | locus YGL086W, strain mad1, hits give low values 0.984 | locus YGL167C, strain pmr1, hits give low values 0.99 | locus YGL173C, strain kem1, hits give low values 0.987 | locus YGL227W, strain vid30, hits give low values 0.985 | locus YGL240W, strain doc1, hits give low values 0.98 | locus YGL248W, strain PDE1, hits give low values 0.982 | locus YGL253W, strain hxk2, hits give low values 0.948 | locus YGR078C, strain PAC10, hits give low values 1.01 | locus YGR135W, strain pre9, hits give low values 0.985 | locus YGR229C, strain SMI1, hits give low values 0.998 | locus YGR252W, strain gcn5, hits give low values 1 | locus YHR013C, strain ard1, hits give low values 0.948 | locus YHR027C, strain rpn1, hits give low values 0.982 | locus YHR030C, strain SLT2, hits give low values 0.987 and 0.975 | locus YHR079C, strain IRE1 (second series), hits give low values 0.994 | locus YHR079C, strain IRE1, hits give low values 0.978 | locus YHR094C, strain hxt1, hits give low values 0.987 | locus YHR129C, strain ARP1, hits give low values 0.996 | locus YHR142W, strain chs7, hits give low values 0.955 | locus YHR200W, strain rpn10, hits give low values 0.989 | locus YIL066C, strain RNR3, hits give low values 0.979 | locus YIL073C, strain SPO22, hits give low values 0.945 | locus YIL125W, strain kgd1, hits give low values 0.983 | locus YIR030C, strain dcg1, hits give low values 0.979 | locus YJL092W, strain hpr5, hits give low values 0.974 | locus YJL095W, strain BCK1 (second series), hits give low values 0.978 | locus YJL095W, strain BCK1, hits give low values 1 and 0.973 | locus YJL115W, strain asf1, hits give low values 0.964 | locus YJL129C, strain trk1, hits give low values 0.954 | locus YJL134W, strain LCB3, hits give low values 0.984 | locus YJL154C, strain vps35, hits give low values 0.982 | locus YJL164C, strain tpk1, hits give low values 0.995 | locus YJL166W, strain qcr8, hits give low values 0.992 | locus YJL168C, strain set2, hits give low values 0.992 | locus YJL187C, strain SWE1 (second series), hits give low values 0.991 | locus YJL187C, strain SWE1, hits give low values 0.984 | locus YJR043C, strain POL32, hits give low values 1.01 | locus YJR066W, strain TOR1, hits give low values 0.927
